Assay results reported in publication PMC8384837, “Expanding the binding specificity for RNA recognition by a PUF domain”.

Key:
Assay in all cases: yeast three-hybrid, YBZ-1, SC-Leu-His + 0.5 mM 3-AT, 4 days
Conditions in all cases: tags: N-Gal4 AD-HA kept; label: inside an RPR1-promoter hybrid RNA with tandem MS2 sites; ssRNA
PUM1 PUF domain R5-RKE = PUM1 PUF domain R5-RKE (Homo sapiens, UniProt Q14671 828-1176, C1007R;R1008K;Q1011E)
Method in brief: (§1)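 Matching RNA elements and Pumilio-1 PUF domain libraries, randomized at the three base-contacting residues of every repeat, were co-expressed from a centromeric plasmid in strain YBZ-1 (LexA–MS2 coat fusion, HIS3 reporter). The repeat regions were PCR-amplified and Illumina-sequenced from cells grown four days on SC-Leu (input) or SC-Leu-His + 0.5 mM 3-AT (selection). The interaction score is the log change in variant frequency from input to selection. It is computed in log2, with a pseudocount of 1 for absent variants.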

PUM1 PUF domain R5-SDE = PUM1 PUF domain R5-SDE (Homo sapiens, UniProt Q14671 828-1176, C1007S;R1008D;Q1011E)
Method in brief: as §1

PUM1 PUF domain R4-RMG = PUM1 PUF domain R4-RMG (Homo sapiens, UniProt Q14671 828-1176, N971R;H972M;Q975G)
Method in brief: as §1

PUM1 PUF domain R4-WSW = PUM1 PUF domain R4-WSW (Homo sapiens, UniProt Q14671 828-1176, N971W;H972S;Q975W)
Method in brief: as §1

PUM1 PUF domain R3-SRA = PUM1 PUF domain R3-SRA (Homo sapiens, UniProt Q14671 828-1176, C935S;Q939A)
Method in brief: as §1

PUM1 PUF domain R3-VRM = PUM1 PUF domain R3-VRM (Homo sapiens, UniProt Q14671 828-1176, C935V;Q939M)
Method in brief: as §1

PUM1 PUF domain R8-TWR = PUM1 PUF domain R8-TWR (Homo sapiens, UniProt Q14671 828-1176, N1122T;Y1123W;Q1126R)
Method in brief: as §1

PUM1 PUF domain R3-MRI = PUM1 PUF domain R3-MRI (Homo sapiens, UniProt Q14671 828-1176, C935M;Q939I)
Method in brief: as §1

PUM1 PUF domain R5-PYF = PUM1 PUF domain R5-PYF (Homo sapiens, UniProt Q14671 828-1176, C1007P;R1008Y;Q1011F)
Method in brief: as §1

PUM1 PUF domain R4-QHR = PUM1 PUF domain R4-QHR (Homo sapiens, UniProt Q14671 828-1176, N971Q;Q975R)
Method in brief: as §1

Sequence: GGCUAGAACUAGUGGAUCCCCCGGCGCCCGGCGGCUCGAGCCCGGGUAAGUGUCAAUAGUCUGCAUGCCGCCGGGCGCCAUGCCUGCAGGUCGACUCUAGAAAACAUG
- binding signal (PUM1 PUF domain R5-RKE): 3.39 log2 enrichment (interaction score)

Sequence: GGCUAGAACUAGUGGAUCCCCCGGCGCCCGGCGGCUCGAGCCCGGGUAAGUGUGAAUAGUCUGCAUGCCGCCGGGCGCCAUGCCUGCAGGUCGACUCUAGAAAACAUG
- binding signal (PUM1 PUF domain R5-SDE): 2.31 log2 enrichment (interaction score)

Sequence: GGCUAGAACUAGUGGAUCCCCCGGCGCCCGGCGGCUCGAGCCCGGGUAAGUGUAAAUAGUCUGCAUGCCGCCGGGCGCCAUGCCUGCAGGUCGACUCUAGAAAACAUG
- binding signal (PUM1 PUF domain R4-RMG): 2.77 log2 enrichment (interaction score)
- binding signal (PUM1 PUF domain R4-WSW): 4.02 log2 enrichment (interaction score)
- binding signal (PUM1 PUF domain R3-SRA): 3.83 log2 enrichment (interaction score)
- binding signal (PUM1 PUF domain R3-VRM): 3.67 log2 enrichment (interaction score)
- binding signal (PUM1 PUF domain R8-TWR): 4.94 log2 enrichment (interaction score)

Sequence: GGCUAGAACUAGUGGAUCCCCCGGCGCCCGGCGGCUCGAGCCCGGGUAAGCGUAAAUAGUCUGCAUGCCGCCGGGCGCCAUGCCUGCAGGUCGACUCUAGAAAACAUG
- binding signal (PUM1 PUF domain R8-TWR): 5.17 log2 enrichment (interaction score)

Sequence: GGCUAGAACUAGUGGAUCCCCCGGCGCCCGGCGGCUCGAGCCCGGGUAAGUGUAUAUAGUCUGCAUGCCGCCGGGCGCCAUGCCUGCAGGUCGACUCUAGAAAACAUG
- binding signal (PUM1 PUF domain R4-WSW): 3.38 log2 enrichment (interaction score)

Sequence: GGCUAGAACUAGUGGAUCCCCCGGCGCCCGGCGGCUCGAGCCCGGGUAAGUGUAAGUAGUCUGCAUGCCGCCGGGCGCCAUGCCUGCAGGUCGACUCUAGAAAACAUG
- binding signal (PUM1 PUF domain R3-SRA): 3.65 log2 enrichment (interaction score)
- binding signal (PUM1 PUF domain R3-VRM): 1.15 log2 enrichment (interaction score)
- binding signal (PUM1 PUF domain R3-MRI): 5.12 log2 enrichment (interaction score)

Sequence: GGCUAGAACUAGUGGAUCCCCCGGCGCCCGGCGGCUCGAGCCCGGGUAAGUGUAAUUAGUCUGCAUGCCGCCGGGCGCCAUGCCUGCAGGUCGACUCUAGAAAACAUG
- binding signal (PUM1 PUF domain R3-SRA): 0.68 log2 enrichment (interaction score)
- binding signal (PUM1 PUF domain R3-VRM): 1.73 log2 enrichment (interaction score)
- binding signal (PUM1 PUF domain R3-MRI): 1.25 log2 enrichment (interaction score)

Sequence: GGCUAGAACUAGUGGAUCCCCCGGCGCCCGGCGGCUCGAGCCCGGGUAAGUGUUAAUAGUCUGCAUGCCGCCGGGCGCCAUGCCUGCAGGUCGACUCUAGAAAACAUG
- binding signal (PUM1 PUF domain R5-PYF): 2.41 log2 enrichment (interaction score)
- binding signal (PUM1 PUF domain R5-RKE): 3.74 log2 enrichment (interaction score)

Sequence: GGCUAGAACUAGUGGAUCCCCCGGCGCCCGGCGGCUCGAGCCCGGGUAAGUGUACAUAGUCUGCAUGCCGCCGGGCGCCAUGCCUGCAGGUCGACUCUAGAAAACAUG
- binding signal (PUM1 PUF domain R4-QHR): 2.26 log2 enrichment (interaction score)
- binding signal (PUM1 PUF domain R4-WSW): 2.13 log2 enrichment (interaction score)
